# Values without a mark were called inactive. Active and inactive are the calls of the source. Calls follow the shape of the dose curve; as a rule, active = well fitted curve in the direction sought with a large enough effect in the repeat runs; inconclusive = weak or mixed curves; inactive = flat fitted curve, though single readings scatter.
# Assay: qHTS assay to test for compound auto fluorescence at 590 nm (red) in HEK293 cells (AID 720679)
# Settings: red autofluorescence 540/590 nm; series mostly up to 91.3 µM
# Source text: National Center for Advancing Translational Sciences [NCATS]
# NIH Chemical Genomics Center [NCGC]
# U.S. Environmental Protection Agency [EPA]
# National Institutes of Environmental Health Sciences [NIEHS]
# National Toxicology Program [NTP]
# U.S. Food and Drug Administration [FDA]
# Compound auto fluorescence often interferes with screening of the compound library against various biological targets and signaling pathways. Some of these compounds may have fluorophoric properties. Such properties may interfere with the assay outputs resulting in false positives and/or negatives. To decrease such complications and ensure the compound activities are relevant in terms of biological response, the Tox21 10K compound library was screened for auto fluorescence.
# From the fluorophores used as reporter signals in our screening assays, the auto fluorescence equivalencies of compounds against three fluorophores have been evaluated: Triamterene, Fluorescein and Rose Bengal sodium for blue, green and red fluorescence, respectively. The fluorescence intensities were measured using Excitation/Emission wavelengths at 405/460nm, 485/535nm and 540/590nm for blue, green and red labels, respectively. This assay includes the red fluorescence data.
# Tox21 Assay Protocol Summary:
# 2,000 HEK293 cells in 5 uL of culture medium containing 10% dialyzed FBS per well were dispensed into black wall/clear bottom 1536-well plates using a Multidrop Combi Dispenser (Thermo Scientific). The assay plates were incubated for 4-5 hr at 37C to allow cell attachment to the well bottom, followed by the transfer of 23 nL compound or DMSO vehicle by a pintool work station (Kalypsys, San Diego, CA). After the assay plates were incubated overnight at 37C and 5% CO2, fluorescence intensities in the assay plates were measured by an Envision (PerkinElmer, Shelton, CT) plate reader using three labels for measuring blue, green and red fluorescence at […] 460, 535 and 590nm respectively.
# % is scaled to controls: 0 for no effect and ±100 for the full control effect.
Compound,outcome,"fluorescence, % of fluorescent control"
CC(C)C=O,inactive,–
O=C(O)C[C@H](NC(=O)OCc1ccccc1)C(=O)O,inactive,–
CCCCCCCCCCCCCCN(CCO)CCO,inactive,–
C=CC(C)(CCC=C(C)C)OC(=O)CC(C)C (stereo not given),inactive,–
C1C[C@@H]2[C@H]3CC[C@H](C3)[C@@H]2C1,inactive,–
COc1ccccc1N1CCN(CCCCNC(=O)c2ccc(-c3ccc(C(C)=O)cc3)cc2)CC1,inactive,–
CCOC(=O)c1ccc(OCCN2C[C@H](O)[C@@H](O)[C@H](O)[C@H]2CO)cc1,inactive,–
CCC1(CO)COCOC1,inactive,–
CCC(=O)OC,inactive,–
O=C1NCCN1CCO,inactive,–
CCC(OCCCOC)OC(C)=O (stereo not given),inactive,–
CN1CCCC(n2nc(Cc3ccc(Cl)cc3)c3ccccc3c2=O)CC1 (stereo not given),inactive,–
Oc1cccc(O)c1O,inactive,–
OC[C@H]1O[C@@H](n2cnc3c(=S)nc[nH]c32)[C@H](O)[C@@H]1O,inactive,–
CC(CO)CO,inactive,–
CC(O)c1ccccc1 (stereo not given),inactive,–
CC(C)COCC(CN(Cc1ccccc1)c1ccccc1)N1CCCC1 (stereo not given),inactive,–
CC1(C)O[C@@H]2C[C@H]3[C@@H]4C[C@H](F)C5=CC(=O)C=C[C@]5(C)[C@H]4[C@@H](O)C[C@]3(C)[C@]2(C(=O)CO)O1,–,-0.713% [at 18.6 µM]
CC(=O)Nc1ccc(C)cc1C,inactive,–
Cc1ccc(CO)cc1,inactive,–

Compound,outcome,"fluorescence, % of fluorescent control"
CC1=C(CC=O)C(C)(C)CCC1,inactive,–
CCc1ccccc1,inactive,–
C=C1C[C@@]23CC[C@H]4[C@@](C)(CCC[C@@]4(C)C(=O)O[C@@H]4O[C@H](CO)[C@@H](O)[C@H](O)[C@H]4O)[C@@H]2CC[C@]1(O[C@@H]1O[C@H](CO)[C@@H](O)[C@H](O[C@@H]2O[C@H](CO)[C@@H](O)[C@H](O)[C@H]2O)[C@H]1O[C@@H]1O[C@H](CO)[C@@H](O)[C@H](O)[C@H]1O)C3,inactive,–
CC(C)(c1ccccc1)c1ccccc1,inactive,–
CC(C)C[C@H](NC(=O)[C@H](CCc1ccccc1)NC(=O)CN1CCOCC1)C(=O)N[C@@H](Cc1ccccc1)C(=O)N[C@@H](CC(C)C)C(=O)[C@@]1(C)CO1,inactive,–
CCCCCCCCC(CCCCCC)C(=O)O (stereo not given),inactive,–
CC=C(Cl)Cl,inactive,–
CO[C@]1(NC(=O)CSC(F)F)C(=O)N2C(C(=O)O)=C(CSc3nnnn3CCO)CO[C@H]21,inactive,–
CC/C=C1/OC(=O)c2ccccc21,inactive,–
C/C=C(/C(=C/C)c1ccc(O)cc1)c1ccc(O)cc1,–,0.023% [at 18.6 µM]
CN1CCCC(CC2c3ccccc3Sc3ccccc32)C1 (stereo not given),–,-0.0119% [at 18.6 µM]
CCCCCC[C@@H](O)C/C=C\CCCCCCCC(=O)OCC(O)CO (stereo not given in full),inactive,–
CC(CCC(=O)O)C(=O)O (stereo not given),inactive,–
NCCNCCO,inactive,–
CCCCC(CC)CN (stereo not given),inactive,–
Nc1ccc(N=Nc2ccccc2)c(N)c1,inactive,–
O=C1c2ccccc2C(=O)C1c1ccc(Br)cc1,inactive,–
Cc1c(C)c2c(c(C)c1OC(=O)CCC(=O)OCCO)CC[C@@](C)(CCC[C@H](C)CCC[C@H](C)CCCC(C)C)O2,inactive,–
c1ccc2c(c1)CCc1ccccc1N2,inactive,–
CC(C)=CCC1C(=O)N(c2ccccc2)N(c2ccccc2)C1=O,inactive,–

# From PubChem BioAssay (Tox21)
